Results on 6 compounds are retold here after PubChem BioAssay.

One may read the AC50 as the midpoint of the concentration-response curve, whichever way the signal moves. The term inhibition denotes the drop in the measured response relative to a control, in per cent. By IC50 is commonly meant the concentration at which inhibition is half-maximal.

Experiment [1] can be described thus: growth inhibition of DIPG glioma cells, dose response, cell-based, SU-DIPG-XVII, MIPE5.0, CellTiter-Glo, qHTS (AID 1347060).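 As to AC50: cells exposed to compound for 48 hours before viability readout.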 To be noted: SU-DIPG-XVII viability, CellTiter-Glo ATP luminescence. (In general: Cellular ATP, detected with luciferase, serves as a proxy for viable cell number.)
The nature of experiment [2]: growth inhibition of DIPG glioma cells, dose response, cell-based, SU-DIPG-XIII, MIPE5.0, CellTiter-Glo, qHTS (AID 1347064; cut-off not given, nearly all actives have AC50 up to about 23 µM;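 as to AC50: cells exposed to compound for 48 hours before the viability read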). Conditions: SU-DIPG-XIII viability, CellTiter-Glo ATP luminescence.
Experiment [3] in a line: viability loss in pontine glioma line – cell-based, SU-DIPG-XXV, MIPE5.0, CellTiter-Glo, qHTS, dose response (AID 1347065).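 Also: cells exposed to compound for 48 hours before ATP readout.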 Conditions: CellTiter-Glo ATP luminescence.
Experiment [4] in a line: JHH-DIPG-1 glioma cell viability, MIPE5.0 library, CellTiter-Glo luminescence, qHTS (AID 1347067).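 Also: cells exposed to compound for 48 hours before readout.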 Conditions: JHH-DIPG-1 glioma viability, CellTiter-Glo ATP luminescence.
Experiment [5] can be described thus: SU-DIPG-XXV glioma cell viability, MIPE5.0 library, qHTS (AID 1347068; cut-off not given, nearly all actives have IC50 up to about 30 µM;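 as to IC50: cells exposed to compound for 48 hours before viability readout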). (In qHTS, concentration-response curves come from the screen itself.)
Experiment [6] is described as follows: LFS_MB_P medulloblastoma growth inhibition, cell-based, chromothripsis tumors, cisplatin or BGB combos (AID 1671449; in the data active = inhibition above about 80%;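 also: cells exposed for 96 hours; 0% = vehicle DMSO and 100% = killing by high DMSO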). Conditions: LFS_MB_P medulloblastoma cells.
Experiment [7] can be described thus: HDN33 neuroblastoma growth inhibition, cell-based, chromothripsis tumors, cisplatin or BGB combos (AID 1671450; in the data active = inhibition above about 80%;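 also: cells exposed to compound for four days; 0% = vehicle DMSO and 100% = cell killing by high DMSO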). To be noted: HDN33 neuroblastoma cells, stronger effect = higher value.
Experiment [8] in a line: ICB984 medulloblastoma cell growth inhibition, synergistic combos for chromothripsis tumors, cisplatin or BGB combos (AID 1671451; call rule not given here;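 also: cells exposed for 96 hours before readout; 0% = vehicle DMSO and 100% = killing by high DMSO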). Conditions: ICB984 medulloblastoma cells, drug combinations, stronger effect = higher value.
The nature of experiment [9]: LFS_MB_1R medulloblastoma cell growth inhibition, synergistic combos for chromothripsis tumors, cisplatin or BGB combos (AID 1671452; in the data active = inhibition above about 80%;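 also: cells exposed for 96 hours before readout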). Conditions: LFS_MB_1R medulloblastoma cells, stronger effect = higher value.
Experiment [10] in a line: HTB85 osteosarcoma cell growth inhibition, synergistic combos for chromothripsis tumors, BGB or cisplatin IC20 combos (AID 1671453; in the data active = inhibition above about 80%;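 also: cells exposed for 96 hours before readout; 0% = vehicle DMSO and 100% = high DMSO killing control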). To be noted: HTB85 osteosarcoma cells, drug combinations, stronger effect = higher value.
Experiment [11] can be described thus: CRL2098 osteosarcoma cell growth inhibition, synergistic combos for chromothripsis tumors, BGB or cisplatin IC20 combos (AID 1671454; in the data active = inhibition above about 80%;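 also: cells exposed for 96 h before readout; 0% = vehicle DMSO and 100% = killing by high DMSO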). Conditions: CRL2098 osteosarcoma cells, drug combinations, stronger effect = higher value.
Experiment [12] in a line: HD-MB03 medulloblastoma cell growth inhibition, synergistic combos for chromothripsis tumors, BGB or cisplatin IC20 combos (AID 1671455; in the data active = inhibition above about 83%;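 also: 0% = vehicle DMSO and 100% = high DMSO as cytotoxic control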). To be noted: HD-MB03 medulloblastoma cells, stronger effect = higher value.
Experiment [13] is described as follows: UWB1.289 ovarian carcinoma cell growth inhibition, synergistic combos for chromothripsis tumors, BGB or cisplatin combos (AID 1671456; in the data active = inhibition above about 80%;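 also: cells exposed to compound for four days; 0% = vehicle DMSO and 100% = killing by high DMSO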). Conditions: UWB1.289 ovarian carcinoma cells, stronger effect = higher value.
Experiment [14] in a line: MDA-MB-436 breast carcinoma cell growth inhibition, synergistic combos for chromothripsis tumors, BGB or cisplatin combos (AID 1671458; call rule not given here;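 also: cells exposed for 96 hours; 0% = vehicle DMSO and 100% = killing by high DMSO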). To be noted: MDA-MB-436 breast carcinoma growth inhibition, drug combinations, stronger effect = higher value.
A short description of experiment [15]: growth inhibition of BT084 medulloblastoma cells, cell-based, ICGC_MB145, cisplatin and BGB IC40 combos (AID 1671461; in the data active = inhibition above about 80%;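 also: cells exposed to drugs for 96 hours; 0% = vehicle DMSO and 100% = high DMSO full killing control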). Conditions: drug combinations, stronger effect = higher value.
Experiment [16] can be described thus: growth inhibition of RCMB18 medulloblastoma cells, cell-based, cisplatin and BGB IC40 combos (AID 1671462; in the data active = inhibition above about 80%;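 also: cells exposed to compound for four days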). Conditions: stronger effect = higher value.
Experiment [17] can be described thus: growth inhibition of CRL1545 osteosarcoma cells, cell-based, cisplatin and BGB IC20 combos (AID 1671464; in the data active = inhibition above about 80%;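 also: cells exposed to compound for 96 hours before readout; 0% = vehicle DMSO and 100% = high DMSO killing control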). To be noted: stronger effect = higher value.
The nature of experiment [18]: sensitizers of A549 cells to miR-34 induction, primary screen, imaging, A549 dox-inducible miR-34, nuclei and caspase counts (AID 1347080;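 active = compounds whose cell count with miR-34 switched on is under 0.7 times the count with it off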). To be noted: A549 miR-34 inducible, Hoechst nuclei count, 48 h.
A short description of experiment [19]: survival rescue of mitochondrial mutant cells in low glucose, primary screen, MELAS cybrids, Rieske KO mouse fibroblasts, CellTiter-Glo (AID 1508586;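 active = mean z-score across replicates of 1.96 or higher in either the MELAS or the Rieske mutant cell line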;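 also: z relative to plate mean and SD of compound and empty wells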).
[20] abbreviates: measured here: combination with BGB IC40, at 0.05 µM.
[21] abbreviates: measured here: with BGB IC20 combination, at 0.5 µM.
Setting [22] is: measured here: with cisplatin IC20 combination, at 0.5 µM.
The mark [23] stands for this setting: measured here: combination with cisplatin, at 0.5 µM.
Where [24] appears, read: stronger effect = lower value, cell number ratio, induced over uninduced.
Where [25] appears, read: measured here: relative caspase fold change +Dox/-Dox.
The mark [26] stands for this setting: measured here: total cells with miR-34 induction, stronger effect = lower value.
The mark [27] stands for this setting: measured here: total cells without miR-34 induction.
Setting [28] is: MELAS cybrid survival, CellTiter-Glo 48 h, stronger effect = higher value.
Setting [29] is: Rieske KO mouse fibroblast survival, CellTiter-Glo 72 h.

Each structure is given as a SMILES string. Inconclusive results are not listed. Active and inactive are the calls of the source. Unless noted, the limit is not given here; nearly all actives have AC50 up to about 26 µM.

For the compound `CC(=O)[C@]1(N)Cc2c(O)c3c(c(O)c2[C@@H](O[C@H]2C[C@H](O)[C@H](O)CO2)C1)C(=O)c1ccccc1C3=O`, the AC50 in [1] is 16.6 µM (active); in experiment [2], 16.6 µM (active); in [3], 20.9 µM (active); in experiment [4] it was 16.6 µM (active). The call in [5] was inactive. Moreover, the inhibition was -12.9% (inactive) in experiment [6] (at 0.5 µM, stronger effect = higher value); -16.8% in [6] (measured here: combination with BGB IC20, at 0.005 µM); -30.9% in [6] (measured here: combination with BGB IC40, at 0.005 µM); -51.9% in [6] (setting [20]); -19.4% in experiment [6] (measured here: combination with cisplatin, at 0.5 µM, stronger effect = higher value); 104% in experiment [6] (measured here: combination with cisplatin, at 5 µM, stronger effect = higher value). Further, the inhibition was 96.4% in experiment [7] (BGB combo, at 5 µM); -0.33% (inactive) in experiment [7] (at 0.5 µM); 97.3% in experiment [7] (cisplatin combo, at 5 µM); 0.353% in experiment [7] (setting [21]); -4.83% in experiment [7] (setting [22]); 98.2% in experiment [7] (single agent, at 5 µM). The inhibition in experiment [8] (BGB IC20 combo, at 0.005 µM) is 2.76%; in [8] (BGB IC40 combo, at 0.005 µM), -3.55%; in experiment [8] (BGB IC40 combo, at 0.05 µM), 86.2%; in experiment [8] (at 0.5 µM), -21.5% (inactive); in experiment [8] (cisplatin combo, at 0.05 µM), 85.8%; in experiment [8] (cisplatin combo, at 0.5 µM), -10.1%. The inhibition was -12.5% in [8] (cisplatin combo, at 5 µM); -13.2% in experiment [8] (measured here: 5 uM single agent, at 5 µM); -7.63% (inactive) in experiment [9] (at 0.5 µM); -7.53% in experiment [9] (setting [20]); -2.7% in experiment [9] (setting [23]); 81.1% in experiment [9] (measured here: combination with cisplatin, at 5 µM). The inhibition in [10] (at 0.5 µM) is -1.28% (inactive); in [10] (measured here: with BGB IC20, at 0.5 µM), 3.02%; in experiment [10] (measured here: with BGB IC20, at 5 µM), 79.1%; in experiment [10] (measured here: with cisplatin IC20, at 0.5 µM), -5.97%; in experiment [10] (measured here: with cisplatin IC20, at 5 µM), 82.6%; in experiment [10] (single agent, at 5 µM) it was 81.3%. Also, the inhibition in experiment [11] (at 0.5 µM) was -28.4% (inactive); in experiment [11] (measured here: combination with BGB at IC20, at 0.5 µM), -13.2%; in experiment [11] (measured here: combination with cisplatin at IC20, at 0.5 µM) it was -55.8%; in [12] (at 0.5 µM), -4.21% (inactive); in experiment [12] (measured here: combo with BGB at IC20, at 0.5 µM), 5.01%; in experiment [12] (measured here: combo with cisplatin at IC20, at 0.5 µM), -12.8%. Moreover, the inhibition is 13.8% (inactive) in experiment [13] (at 0.5 µM); -13.2% in experiment [13] (measured here: inhibition with BGB combination, at 0.05 µM); 8.23% in experiment [13] (measured here: inhibition with cisplatin combination, at 0.05 µM); -0.11% (inactive) in experiment [14] (at 0.5 µM); -3.77% in experiment [14] (measured here: BGB combination, at 0.5 µM); 73.9% in experiment [14] (measured here: BGB combination, at 5 µM). Besides, the inhibition in experiment [14] (measured here: cisplatin combination, at 0.5 µM) is -8.99%; in [14] (measured here: cisplatin combination, at 5 µM), 84%; in experiment [15] (at 0.5 µM), 22.6% (inactive); in experiment [15] (cisplatin combination, at 0.5 µM), -12.8%; in experiment [15] (cisplatin combination, at 5 µM) it was 84.4%; in experiment [15] (measured here: BGB IC40 combination 0.05 uM, at 0.05 µM) it was -38.7%. The inhibition was 86.5% in experiment [15] (single agent, at 5 µM); 9% (inactive) in experiment [16] (at 0.5 µM); 89.6% in [16] (cisplatin combo, at 5 µM); -27.7% in experiment [16] (measured here: BGB IC40 combination, at 0.05 µM); 31.1% in experiment [16] (setting [23]); 89.9% in experiment [16] (single agent, at 5 µM). The inhibition in [17] (at 0.5 µM) is 20% (inactive); in experiment [17] (setting [21]) it was -1.69%; in [17] (setting [22]), 29.7%; in experiment [17] (single agent, at 0.05 µM) it was 22.1%; in [17] (single agent, at 5 µM), 90.1%.

Take `CCN1CCN(Cc2ccc(Nc3ncc(F)c(-c4cc(F)c5nc(C)n(C(C)C)c5c4)n3)nc2)CC1`: the AC50 in experiment [1] is 5.9 µM (active); in [2], 7.42 µM (active); in experiment [3], 6.61 µM (active); in experiment [4], 8.33 µM (active). In experiment [5], the IC50 is 23.5 µM (active). Further, the values for the fold change in [18] (setting [24]) and in experiment [18] (setting [25]) were 0.908 (inactive) and 0.558, respectively. For the same compound, the cell count came to 2650 in experiment [18] (setting [26]) and 2920 in experiment [18] (setting [27]). Besides, the values for the z-score in experiment [19] (setting [28]) and in experiment [19] (setting [29]) were 5.9 (active) and -5.11, respectively.

In the case of `CCN1CCN(Cc2ccc(NC(=O)c3ccc(C)c(NC(=O)c4cncc(-c5cccs5)c4)c3)cc2C(F)(F)F)CC1`, the AC50 was 5.9 µM (active) in experiment [1], 14.8 µM (active) in experiment [2], 1.05 µM (active) in [3] and 2.63 µM (active) in experiment [4]. In [5], the IC50 is 4.17 µM (active).

Regarding `COc1nc(N)nc2c1ncn2C1OC(CO)C(O)C1O` (stereo unspecified), the compound was called inactive in experiment [1], in experiment [2], in experiment [3], in experiment [4] and in experiment [5]. Further, the fold change in experiment [18] (setting [24]) is 0.895 (inactive); in experiment [18] (setting [25]) it was 0.879. The values for the cell count in experiment [18] (setting [26]) and in experiment [18] (setting [27]) were 6660 and 7440, respectively. The values for the z-score in experiment [19] (setting [28]) and in experiment [19] (setting [29]) were -0.422 (inactive) and -0.253, respectively.

For the compound `COc1ccc2cc(OCC3(C(=O)O)CN(C(=O)c4ccc(F)cc4)C3)ccc2c1`, the call in [1], in [2], in experiment [3], in [4] and in [5] was inactive.

`COc1ccc(S(=O)(=O)N(CCO)c2ccccc2CN(C)C/C=C/c2ccc(Cl)cc2)cc1`: the AC50 in [1] is 18.6 µM (active); in experiment [2], 7.42 µM (active); in experiment [3] it was 16.6 µM (active); in experiment [4], 10.5 µM (active). Further, in [5], the IC50 is 18.6 µM (active).
